Neddyl block: cullin neddylation inhibition. hit rate 0.58% among 360,000. AID 651699. inhibition, % at 25 µM. TR-FRET cullin neddylation, biochemical. P61081+Q13564; in the data active means inhibition above about 36%
NadD block: inhibitors of Staphylococcus aureus NadD; purified NadD enzyme, colorimetric absorbance read-out; inhibition, % at 20 µM; hit rate 0.78% among 360,000; AID 602399; in the data active means inhibition above about 26%
GC-B act: GC-B (human) receptor activation; hit rate 0.11% among 370,000; activation, % at 10 µM; HEK293-GC-B cells, CNP EC30, cGMP TR-FRET; 0% at EC30 CNP, 100% saturating CNP; AID 1920062;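 active means activation at 10 µM reaching about 35% in either raw or pattern-adjusted values, limit read from the data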
GC-A act: GC-A (human) enzyme activation | P16066 | HEK293 GC-A cells, cGMP TR-FRET, EC30 ANP; 0% at EC30 ANP, 100% saturating ANP | activation, % at 10 µM | hit rate 0.14% among 370,000 | AID 1671463; in the data active means activation above about 40%
NadD conf: confirmation of Staphylococcus aureus NadD inhibitors | hit rate 13% among 2,000 | purified S. aureus NadD, colorimetric enzyme assay | shares compounds with NadD block | inhibition, % at 20 µM; in the data active means inhibition mostly above about 42%, no sharp cut-off; inactive means mostly below about 42%
Numbers without * were called inactive; i = inactive; · = no result given. A selection: hits, their analogues and other compounds. The true share with any hit is near 1.5%.

SMILES	Neddyl block	NadD block	GC-B act	GC-A act	NadD conf
Cc1ccc(-c2cc(-c3nnc(SCC(=O)N4c5ccccc5Sc5ccc(Cl)cc54)n3N)[nH]n2)cc1	·	·	-2.2	-8.4	·
Cc1sc(NC(=O)c2ccco2)c(C(c2ccncc2)N2CCOCC2)c1C (configuration not stated)	1.9	4.4	-8.0	-16.9	·
CCOc1ccc(-c2nnc(SCC(=O)Nc3ccc4c(c3)c3ccccc3n4CC)n2N)cc1	-12.9	30.6*	-7.8	-0.1	23.3
Cc1ccc(S(=O)(=O)Nc2c(NC3CCCCC3)c3ccccc3oc2=O)cc1	37.6	1.4	-8.2	-6.1	·
COc1cc(C#Cc2c(-c3cncn3C)n(C)c3ccc(-c4ccc5[nH]ccc5c4)cc23)cc(OC)c1	·	35.0*	-12.3	-1.4	36.1
Cc1cccc(NC(=O)c2nc[nH]c2C(=O)Nc2ccccc2[N+](=O)[O-])c1	5.7	31.2*	-1.3	2.5	3.4
COc1ccc2nc(-n3c(O)c(C4=c5ccccc5=NC4=O)[nH]c3=S)sc2c1	-53.6	51.7*	-0.4	-8.9	10.9
CCc1nnc(NC(=O)c2cc(S(=O)(=O)N3CCN(c4ccccc4)CC3)ccc2Cl)s1	10.7	31.1*	-0.5	-0.5	29.2
C#CCN1C(=O)S/C(=C\c2ccc(-c3ccc(C(=O)O)cc3C)o2)C1=O	19.2	9.2	-11.2	-7.2	·
CCOC(=O)C1CN(S(=O)(=O)c2cc(OC)ccc2OC)C1	-0.4	-6.6	-2.1	-1.5	·
O=C(O)C1CC=CCC1C(=O)N1CCN(c2nc(-c3ccccc3Cl)c3cc(Br)ccc3n2)CC1 (configuration not stated)	i	35.8*	20.1	30.8	27.7
CN(Cc1ccc(F)cc1)C(=O)CN1C(=O)C2(OCCCO2)c2ccccc21	·	·	-4.4	-0.9	·
O=C(CN1CCc2ccccc21)Nc1ccc2c(c1)OCO2	-0.2	56.4*	2.1	0.0	7.6
COc1ccc(S(=O)(=O)N(C)C[C@@H]2OCCCC[C@H](C)Oc3ccc(NC(=O)Nc4ccc(C(F)(F)F)cc4)cc3C(=O)N([C@H](C)CO)C[C@H]2C)cc1	-37.5	30.3*	7.4	1.2	-3.0
CSc1nc2n(n1)C(c1ccccn1)C1=C(CC(C)(C)CC1=O)N2 (configuration not stated)	·	-7.7	-0.7	-3.6	·
COc1ccc(OC[C@@H](O)CNC(=O)c2cccc3c2C(=O)c2ccc(-c4ccc(F)cc4OCc4ccccc4)cc2S3(=O)=O)cc1	-12.3	34.8*	·	·	25.4
C=CCN1C(=O)[C@@H](CC(=O)NCC2CCCCC2)[C@]2(C(=O)OCC)CCCCC/C=C/12	·	·	3.6	0.6	·
COc1ccc(Oc2cn[nH]c2-c2ccc(O)cc2O)cc1	2.7	-7.5	7.0	23.0	·
COC(=O)[C@]12C[C@H](CC(=O)NCCCCc3ccccc3)C(=O)N(Cc3cccc4ccccc34)C1=C[C@H](C1CCCC1)O[C@@H]2C	·	·	0.6	-0.9	·
Cc1ccc(NC(=O)CN(C)Cc2nc3c(Br)cc(Br)cc3c(=O)[nH]2)cc1	-220.8	28.7*	-0.1	-1.1	-1.1
Nc1nonc1-n1nnc(C(=O)N/N=C/c2ccccc2)c1CN1CCc2ccccc21	-5.1	60.5*	-2.4	7.4	43.1
O=C(/C=C/c1cn(-c2ccccc2)nc1-c1cccs1)NCCN1CCOCC1	·	-7.3	-4.8	-5.0	·
O=S1(=O)CC2c3ccc(F)cc3CN2CN1C1CCCC1 (configuration not stated)	·	·	4.9	4.7	·
O=S1(=O)c2c(cccc2N2CCC[C@H]2CO)OCCCN1C1CC1	·	·	0.6	-1.3	·
COC(=O)[C@]12C[C@H](CC(=O)NCc3cccc(C(F)(F)F)c3)C(=O)N(CCC3=CCCCC3)C1=C[C@H](COCc1ccccc1)O[C@@H]2C	·	·	3.4	6.4	·
SMILES	Neddyl block	NadD block	GC-B act	GC-A act	NadD conf
O=C(Nc1cccc(C(=O)NC2CC2)c1)c1ccccc1	0.3	4.1	0.3	-2.3	·
Cc1ccnc(NS(=O)(=O)c2ccc(NC(=O)c3cc(-c4ccc(Br)cc4)nc4ccccc34)cc2)n1	-56.0	73.5*	-6.2	-15.8	46.2*
Cc1nc2ccc(-c3nc4ccc(N)cc4[nH]3)cc2[nH]1	·	45.4*	-3.4	-13.1	20.2
Cc1ccc(C2CC(c3cccs3)=NN2C(=O)CSc2nc(=O)n3ccc(C)cc3n2)cc1 (configuration not stated)	-3.5	38.0*	3.2	1.7	51.0*
Cc1ccc(-c2[nH]c3cc(C(=O)NCCCn4ccnc4)ccc3c(=O)c2O)cc1	31.6	54.4*	-0.2	17.9	19.1
O=C(/C=C/c1ccco1)N1CCC(Cc2ccccc2)CC1	10.6	34.1*	7.3	6.2	21.4
O=C1NC(c2ccccc2)=C(c2ccc3ccccc3n2)C(c2ccc(F)cc2)N1 (configuration not stated)	38.0	-2.5	-15.7	-38.1	·
Cc1cc2cc(CN(Cc3cccs3)C(c3nnnn3C(C)(C)C)C(C)C)c3nnnn3c2cc1C (configuration not stated)	-30.1	30.9*	-1.4	-2.7	2.8
COc1ccccc1CCn1cnc(-c2ccccc2F)c1CC(C)C	·	·	-13.6	-9.0	·
CCCCc1c(-c2ccccc2OC)ncn1Cc1cc(F)ccc1F	·	·	-13.7	-9.6	·
COc1ccc(S(=O)(=O)N2CCC(C)CC2)cc1OC	0.3	-3.1	1.4	3.4	·
COc1cc(C#Cc2c(-c3cncn3C)n(C)c3ccc(-c4ccc(OC)nc4)cc23)cc(OC)c1	·	35.7*	-11.9	3.2	14.3
CC(C)C[C@H]1CNC(=S)N1C[C@H]1CCCN1C[C@H](Cc1ccccc1)N1C[C@H](Cc2ccc(O)cc2)N(CC2CCCCC2)C1=S	-13.1	35.2*	2.4	6.7	-0.3
C=CCn1c(SCC(=O)Nc2ccccc2C)nnc1-c1ccncc1	7.7	48.7*	-0.5	-3.6	6.3
Cc1ccc(-c2nsc3c(N4CCC(C(N)=O)CC4)ncnc23)cc1	3.7	30.6*	-9.6	21.0	5.7
COC(=O)C1CN(C2CCCC2)CCS(=O)(=O)N1Cc1cn(Cc2ccc(Cl)cc2)nn1 (configuration not stated)	·	·	5.6	0.7	·
Cc1ccc(S(=O)(=O)/C(C#N)=C/c2c(N3CCN(Cc4ccccc4)CC3)nc3ccccn3c2=O)cc1	11.2	47.3*	-3.3	0.6	12.6
COc1ccccc1N1CCN(C(=O)c2cc3c(C)nn(-c4ccccc4)c3s2)CC1	·	·	5.9	3.5	·
COc1ccc(-c2nnc(SCC(=O)N/N=C\C=C/c3ccco3)n2-c2ccc(C)cc2)cc1	·	·	-1.1	-10.3	·
CC(C)c1cccc(-c2ccc3c(c2)S(=O)(=O)c2cccc(C(=O)O)c2C3=O)c1	-32.4	0.6	2.2	0.9	·
O=S1(=O)c2c(cccc2N2CCSCC2)Oc2ccccc2CN1Cc1cn(Cc2cccc(C(F)(F)F)c2)nn1	·	·	-0.1	-1.1	·
